Source: PubChem BioAssay (National Center for Advancing Translational Sciences (NCATS))
ELG1 DNA repair: ELG1-dependent DNA repair inhibition; Potency, µM (doses to about 46.1 µM), without a hit: at the highest dose activity change, negative = inhibition, usual class: inhibitors; hit rate 2.3% among 330,000; HEK293T ELG1-luciferase reporter, luminescence, 16 h; DNA damage induced by 5-fluorouridine; note: % is set by controls: 0 for no effect and ±100 for the full control effect; nearly all actives have a fitted effect of over 55% in size
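DMSO vehicle served as the neutral condition. Each well held 2,000 cells given 5-fluorouridine plus compound; after 16 hr at 37 °C/5% CO2, ONE-Glo was added and luciferase measured 30 min later.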
FLuc counter: firefly luciferase modulation, counter-screen for miR-21 project. purified FLuc, Km substrates, luminescence inhibition. hit rate 6.9% among 360,000. Potency, µM (top dose mostly 57.5 µM), for the others: at the highest dose activity change, negative = inhibition, hits mostly inhibitors;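 note: plate controls were vehicle for no effect and reference inhibitor for full effect; nearly all actives have a fitted effect of over 55% in size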
Target sequence (P08659 whole entry, looked up): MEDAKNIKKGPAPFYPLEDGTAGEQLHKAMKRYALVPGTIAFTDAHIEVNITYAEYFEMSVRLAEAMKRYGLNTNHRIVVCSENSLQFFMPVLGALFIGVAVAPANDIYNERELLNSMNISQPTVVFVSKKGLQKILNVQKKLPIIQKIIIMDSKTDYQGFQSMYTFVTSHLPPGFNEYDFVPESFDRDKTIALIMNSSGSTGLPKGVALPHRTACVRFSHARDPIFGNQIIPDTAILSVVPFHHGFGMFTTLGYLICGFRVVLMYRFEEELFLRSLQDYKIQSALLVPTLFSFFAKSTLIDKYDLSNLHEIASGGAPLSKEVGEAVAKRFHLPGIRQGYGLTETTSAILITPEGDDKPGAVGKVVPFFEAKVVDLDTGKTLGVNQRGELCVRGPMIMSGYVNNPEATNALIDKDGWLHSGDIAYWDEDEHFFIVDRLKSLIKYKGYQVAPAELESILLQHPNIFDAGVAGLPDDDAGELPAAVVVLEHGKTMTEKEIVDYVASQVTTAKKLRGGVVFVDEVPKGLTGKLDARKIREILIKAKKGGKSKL
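Purified P. pyralis luciferase, 10 nM final, with Km-level 10 uM D-luciferin and 10 uM ATP in 50 mM Tris acetate pH 7.5, 10 mM Mg acetate, 0.01% Tween-20, 0.05% BSA; 6-point qHTS titration about 60 µM downward; luminescence read.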
NPC1 prom act: activates the NPC1 promoter; hit rate 2.4% among 320,000; AID 485313; Huh7 NPC1 promoter luciferase reporter, 24 h; Potency, µM (series often up to 9.22 µM), without a hit: top-dose activation, most hits filed as activators; note: % of control where 0% means no effect; nearly all actives have a fitted effect of over 60% in size
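In 1536-well qHTS, Huh7 cells harboring an NPC1 promoter–luciferase construct received compound for 24 h; activation was quantified by luminescence following luciferase reagent addition.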
ELG1 genotox: inducers of genotoxicity in HEK293T ELG1-luciferase cells; HEK293T ELG1-luciferase reporter, luminescence, 16 h; Potency, µM (titrated, usually from 46 µM), without a hit: at the top dose activity change, positive = activation, usual class: activators; hit rate 1.3% among 330,000; AID 504466; note: % of control where 0% means no effect; nearly all actives have a fitted effect of over 60% in size
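Reporter readout depends on ELG1 protein level, which increases with genetic stress. After 16 hr compound exposure at 37 °C, luciferase activity was quantified using ONE-Glo.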
Rab9 prom act: Rab9 promoter activation; Huh7 Rab9 promoter-luciferase reporter, luminescence, 24 h; Potency, µM (doses to about 9.22 µM), for inactives: at the top dose activation, negative = inhibition, actives largely listed as activators; hit rate 2.8% among 320,000; AID 485297; note: % of control where 0% means no effect; nearly all actives have a fitted effect of over 60% in size
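Stable Rab9-luc Huh7, 1500 cells/well, 2 h settle; cmpd in DMSO, 24 h, 37 °C/5% CO2; luciferase reagent 10 min RT; luminescence.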
SMN2 splice up: SMN2 splice variant enhancement | Potency, µM (top dose mostly 46.1 µM), inactives show top-dose activity change, positive = activation, hits mostly activators | hit rate 2.8% among 210,000 | HEK293 SMN2-luciferase splicing reporter, luminescence, 30-36 h; note: % of control where 0% means no effect; nearly all actives have a fitted effect of over 55% in size
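HEK293 cells carry an SMN2 […]–luciferase reporter in which exon 7 inclusion puts luciferase in frame. Cells were plated 10-12 h before compound addition, then incubated 30-36 h at 37C. ONE-Glo luminescence was read; sodium butyrate at 4.5 mM final served as control.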
* hit, by the source's call; ? = inconclusive; · = no result shown; [ ] = dose if it differs, or a comment. The list is not random: actives were taken first. Their share in the collection is about 9.3%. Calls come from the whole dose curve; as a rule, active = well fitted curve in the direction sought with a large enough effect; inconclusive = small, poorly fitted or top-dose-only effect, or another doubt; inactive = no such curve, though single readings can be large; an effect the other way counts as inactive or inconclusive. Potency is the fitted concentration of half-maximal effect.

SMILES	ELG1 DNA repair	FLuc counter	NPC1 prom act	ELG1 genotox	Rab9 prom act	SMN2 splice up
O=C(Nc1cc(S(=O)(=O)N2CCCCCC2)ccc1OCC(F)(F)F)c1cnccn1	?	4%	-1%	0%	-1%	·
COc1cccc(CC(=O)OCC(=O)N(C)CC(=O)Nc2ccc(Cl)c(C(F)(F)F)c2)c1	22%	1%	0%	2%	0%	·
COC(=O)c1ccc(C(NC(=O)OCc2ccccc2)/C(=C/[C@@H](C)C(=O)Nc2ccccc2)c2cccnc2)cc1 (some centres undefined)	·	·	·	·	·	3%
CCOc1ccccc1CNC(=O)CN1C(=O)c2cccnc2Oc2ccc(Cl)cc21	·	2%	·	·	·	·
Cc1ccc(C)c(NC(=O)CN(C)C(=O)c2ccc(Cl)nc2)c1	3%	1%	0%	0%	-2%	·
Cc1ccnc(NC(=O)CCC(=O)N(CC(=O)NC(C)(C)C)c2ccc3c(c2)OCCO3)c1	-2%	-13%	-3%	0%	-8%	3%
Fc1ccc(/C=N\Nc2cccc(F)c2)cc1	-4%	13µM*	-2%	0%	-1%	·
COc1ccc(C2=C(N)c3ccccc3C2=O)cc1	?	11µM*	4.5µM*	13µM*	4.5µM*	?
COc1ccc(Cl)cc1NC(=O)c1nnn(CC(=O)Nc2ccc(C)c(C)c2)c1N	?	1%	0%	9%	-1%	·
O=C(Nc1ccc2c(c1)OCO2)C1CC(c2cccc(Br)c2)=NO1 (centres undefined)	6%	0%	0%	2%	-3%	·
CS(=O)(=O)C1=NSC2=NC(=O)/C(=C\c3ccc(OC(=O)c4ccco4)cc3)C(=N)N21	-4%	24µM*	8%	-3%	17%	·
COc1ccc(S(=O)(=O)Nc2ccc(F)c(F)c2)cc1C(=O)N1CCOCC1	2%	-2%	7%	0%	-3%	·
Cn1c(=O)c2c(nc(CN3CCN(Cc4ccccc4)CC3)n2Cc2cccc(Cl)c2)n(C)c1=O	12µM*	-1%	-1%	-19%	-10%	-16%
COc1ccc(NC(=O)CSCC(=O)OCc2cccc(OC)c2OC)cc1	14%	-2%	-5%	2%	1%	·
N#Cc1ccccc1Sc1ccccc1N	16%	-17%	-2%	1%	1%	2%
CCc1nnc(NC(=O)c2ccc3c(c2)C(=O)N(C(C)(C)C)C3=O)s1	?	2.7µM*	3.5µM*	?	3.2µM*	?
O=C(NCc1ccco1)C1CCN(S(=O)(=O)c2cccc([N+](=O)[O-])c2)CC1	0%	0%	0%	-1%	0%	·
CC(C)n1c(SCC(=O)Nc2nc3c(s2)CCCC3)nc2c1c(=O)n(C)c(=O)n2C	18µM*	8%	-1%	-11%	-6%	-69%
COc1ccc(N=C(NN)c2ccc3ccccc3n2)cc1	?	6.7µM*	17%	?	22%	-1%
COc1ccc(-c2cc(C(=O)N3CCN(c4ccccc4)CC3)no2)cc1	?	6.7µM*	2.8µM*	?	?	?
CCOC(=O)N1CCN(C(=O)c2oc3ccc(S(=O)(=O)N(CC)CC)cc3c2C)CC1	12µM*	-2%	-8%	-18%	-4%	·
Cc1ccc(SCC(=O)O/N=C(\N)c2cccc([N+](=O)[O-])c2)cc1	-9%	-14%	-2%	0%	0%	-3%
N/C(=N\OC(=O)Cc1ccc(-c2ccccc2)cc1)c1ccccn1	?	?	18%	?	5%	-33%
O=C(CSc1ccc(-c2cccnc2)nn1)Nc1ccc(F)c(F)c1	13µM*	-3%	-4%	-19%	-1%	·
CC(C)(Oc1ccc(CCNC(=O)c2ccc(-c3ccc(Cl)cc3)o2)cc1)C(=O)O	-7%	24µM*	-2%	-6%	1%	-6%
SMILES	ELG1 DNA repair	FLuc counter	NPC1 prom act	ELG1 genotox	Rab9 prom act	SMN2 splice up
COc1ccc(C(=O)Nc2ccc(Cl)c(S(=O)(=O)N3CCOCC3)c2)cc1	9.2µM*	·	·	-17%	·	·
N#Cc1ccccc1CSc1nnc(-c2ccc(Br)cc2)o1	·	1.2µM*	·	·	·	?
O=C(O)CSc1c2c(nc3cc(C(=O)Nc4cccc(C(F)(F)F)c4)ccc13)CCC2	?	27µM*	-1%	0%	-3%	·
O=C(NC(=S)Nc1ccc(N2CCCCC2)cc1)c1ccc2c(c1)OCCO2	?	?	-5%	?	-11%	-43%
N#C/C(=C\c1ccc(N2CCOCC2)o1)c1ccccc1	?	2.1µM*	?	?	?	13µM*
CC(=O)c1cccc(Nc2ncnc3ccc(Br)cc23)c1	18µM*	-2%	16%	0%	-1%	·
COC(=O)[C@@]1(Cc2ccc(OC)cc2)[C@@H]2C(=CC(=O)[C@H]2CC(=O)C(=O)N(C)C)CN1C(=O)c1ccccc1	9.2µM*	4%	0%	-13%	2%	-9%
Cc1ccccc1-n1c(SCC(=O)Nc2ccc(Cl)cc2F)nnc1-c1cc2occc2n1C	·	6%	·	·	·	·
COC(=O)CSc1nc2cc(C)ccc2cc1C#N	?	13µM*	1.6µM*	?	1.4µM*	18µM*
NC1(C(=O)O)C[C@H](C(=O)O)[C@H](C(=O)O)C1 (some centres undefined)	·	·	·	·	·	-5%
COc1ccc(Nc2ccnc3ccccc23)cc1	16µM*	-17%	12%	-14%	13%	-6%
COc1ccc(NC(=O)COC(=O)Cc2c(F)cccc2Cl)cc1	1%	?	-1%	1%	2%	-8%
CCOC(=O)c1nn(-c2cc(C(=O)OC)cc(C(=O)OC)c2)cc1O	-20%	2%	-2%	4%	-3%	2%
O=C(N/N=C/C(Cl)=C/c1ccccc1)c1ccccn1	?	4.8µM*	4µM*	?	1.8µM*	13µM*
O=C(NC(Cc1c[nH]c2ccccc12)C(=O)O)c1ccccc1 (centres undefined)	8%	3%	-3%	5%	1%	?
CC(C)=CCN1CCN(Cc2cnc(C)s2)CC1CCO (centres undefined)	?	6.7µM*	1.6µM*	?	0.79µM*	·
Cc1cc(C)cc(OCC(=O)Nc2c(C)ccc3nsnc23)c1	·	1%	·	·	·	-3%
Cc1ccc(C)c(OCc2cc(C(=O)N3CCOCC3)no2)c1	?	21µM*	23%	?	?	·
CCOc1ccc(S(=O)(=O)Nc2cccc(C(=O)NCC(C)(C)N3CCOCC3)c2)cc1	-7%	5%	0%	-5%	0%	·
O=C1CN(c2nc(-c3cccs3)nc3sc4c(c23)CCCC4)CCN1	4%	6µM*	-37%	?	-45%	?
O=C(Nc1ncc(Cc2cccc(Cl)c2)s1)c1cccs1	?	15µM*	?	4%	?	16%
Cc1ccc(C)c(NC(=O)C(=O)NCc2ccccn2)c1	4%	1%	-1%	1%	2%	-14%[1.84 µM]
